Source: PubChem BioAssay (several laboratories)
Hsp70 activator: Hsp70 transcriptional activation, primary screen; HeLa Hsp70 promoter luciferase reporter, luminescence; scaled: vehicle 0, proteasome-inhibitor control 100%; activation, % at 10 µM; 200,000 compounds, 0.04% hits; AID 1203;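 active = activation above the mean across all tested compounds plus 3 SD, cutoff set per campaign, cut at about 5.5% in these data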;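 note: 100% = MG132 at 30 µM as the positive control and 0% = DMSO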
NF-kB expr up: compounds increasing NF-kB expression in human neuronal cells | NF-kB reporter expression; hits give high values | fold change at 12.5 µM | 190,000 compounds, 1.6% hits; in the data active = fold change above about 3.3
APP 5UTR inh: APP translation inhibition; SH-SY5Y APP 5'UTR-luciferase reporter, luminescence; inhibition, % at 2 µM; 190,000 compounds, 0.82% hits; AID 1285;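 active = inhibition above a set limit, derived from the sample mean plus 3 SD, cut at about 45% in these data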
APP 5'UTR act: activates APP 5'UTR luciferase reporter; 190,000 compounds, 1% hits; activation, % at 2 µM; SH-SY5Y APP 5'UTR luciferase reporter, luminescence; zero percent = DMSO vehicle wells;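 active = activation above a set limit, based on mean plus 3 SD of controls, cut at about 140% in these data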
Wee1 degr inh: human Wee1 degradation inhibition, primary screen; 220,000 compounds, 1.2% hits; P30291; HeLa Luc-Wee1K328M stability, luciferase luminescence; 100% = proteasome inhibitor MG132 effect; reporter increase, % at 5 µM;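 active = activation above the mean of all tested compounds plus 3 SD, set per screening run, cut at about 8.8% in these data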;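 note: cells exposed to compound for 20 h before luminescence read; 0% = DMSO alone and 100% = MG132 at 30 µM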
Target sequence (P30291 whole entry K328M): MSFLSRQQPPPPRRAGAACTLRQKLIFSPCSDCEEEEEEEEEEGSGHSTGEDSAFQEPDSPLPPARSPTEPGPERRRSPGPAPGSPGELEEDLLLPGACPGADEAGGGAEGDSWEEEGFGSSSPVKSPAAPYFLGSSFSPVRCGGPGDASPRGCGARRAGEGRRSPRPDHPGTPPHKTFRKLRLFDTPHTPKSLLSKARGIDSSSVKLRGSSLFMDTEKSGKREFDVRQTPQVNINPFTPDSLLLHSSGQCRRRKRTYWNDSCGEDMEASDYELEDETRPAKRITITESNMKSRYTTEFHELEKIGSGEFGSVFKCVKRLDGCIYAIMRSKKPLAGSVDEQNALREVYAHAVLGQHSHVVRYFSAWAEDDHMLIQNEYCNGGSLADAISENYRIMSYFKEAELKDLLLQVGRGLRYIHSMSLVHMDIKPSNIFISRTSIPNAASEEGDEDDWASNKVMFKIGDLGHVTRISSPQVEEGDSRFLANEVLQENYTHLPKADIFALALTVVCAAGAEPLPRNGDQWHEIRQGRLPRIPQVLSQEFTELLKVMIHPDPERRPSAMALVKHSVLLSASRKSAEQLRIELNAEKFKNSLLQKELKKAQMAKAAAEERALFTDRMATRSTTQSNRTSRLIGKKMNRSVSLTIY
STAT1 activator: increases IFN-gamma driven STAT1 reporter signal | activation (% of control), % at 5.5 µM | 200,000 compounds, 2.6% hits | NIH 3T3 STAT1-luciferase reporter, luminescence; 100% = IFN-gamma alone, no compound;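 active = activation above the screen-wide mean activation plus 3 SD, cut at about 130% in these data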;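 note: raw ratio to IFN-gamma control signal so 100% means no change and 0% no light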
Hsp70 act dose: activates Hsp70 transcription in dose response; 70 compounds, 10% hits; HeLa hsp70.1pr-luc reporter, luciferase luminescence; AID 1252; calls only at 99 µM; shares compounds with Hsp70 activator;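 active = over 50% activation at some tested dose; inactive = under 50% activation at every tested dose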
Wee1 stab conf: confirmation of human Wee1 degradation inhibitors | shares compounds with Wee1 degr inh | HeLa Luc-Wee1K328M degradation, luminescence; vehicle 0%, proteasome-blocked wells 100% | activation, % at 5 µM | 1,100 compounds, 4% hits; in the data active = activation above about 8.9%
The depositor's hits bear a star; i = inactive; / = no result shown. This is a sample that favours compounds with a hit; in the whole collection about 4.8% have one here.

SMILES | Hsp70 activator | NF-kB expr up | APP 5UTR inh | APP 5'UTR act | Wee1 degr inh | STAT1 activator | Wee1 stab conf | others
Cc1ccc(CNC(=O)CS(=O)Cc2nc(-c3ccccc3C)oc2C)cc1 (centres undefined) | 0 | 0.96 | -10 | 10 | -1 | 101 | /
Cc1cccc(C)c1OCCOCCN1CCN(C)CC1 | 0 | 1.3 | -7 | 7 | 3 | 102 | /
CNc1cc([N+](=O)[O-])ccc1N/C=C/C(=O)c1cccs1 | 0 | 0.47 | -3 | 3 | 6 | 105 | /
O=C(NCc1ccc(OC(F)(F)F)cc1)C12CN(Cc3ccccc3)CC1C(c1cccc([N+](=O)[O-])c1)=NO2 (centres undefined) | 0 | 1.2 | -13 | 13 | 26* | 94 | 3
CCN1CCN(C(=O)c2ccc(Cl)c(S(=O)(=O)N3CCCCCC3)c2)CC1 | 0 | 1.7 | 8 | -8 | -1 | 98 | /
Cc1ccc(-n2nnnc2-c2cccc(C)c2)cc1 | 0 | 1.4 | 4 | -4 | 4 | 99 | /
COc1ccc(/C=N/Nc2nccnc2Cl)c(OC)c1 | 0 | 2.4 | -26 | 26 | 1 | 120 | /
COC(=O)CSc1nnc(SCc2ccc(Cl)cc2)s1 | 0 | 1.1 | -5 | 5 | 2 | 100 | /
CC[n+]1c(/C=C2\Sc3ccccc3N2C)ccc2cccc(C)c21 | 8.9* | 0.1 | 52* | -52 | -4 | 91 | / | Hsp70 act dose=i
CC1(C)Nc2ccccc2C(=O)N1NS(=O)(=O)c1ccccc1 | 0 | 0.97 | 14 | -14 | 11* | 101 | 5
Cn1c(SCCN2CCCCC2)nnc1-c1ccccc1Br | 0 | 0.95 | -5 | 5 | 3 | 96 | /
CCOC(=O)c1sc2nc(C)nc(Nc3ccccc3)c2c1C | 5.7* | 1.1 | 10 | -10 | -1 | 93 | / | Hsp70 act dose=i
COc1ccc(/C(C)=N\NC(=O)c2ccc3c(c2)OCO3)cc1OC | 0 | 1.2 | -24 | 24 | -2 | 110 | /
COc1ccc(N(CC(=O)Nc2ccc(S(=O)(=O)N3CCCCC3)cc2)S(C)(=O)=O)cc1OC | 0 | 0.83 | 8 | -9 | 24* | 98 | 0
O=C(Nc1ccc(N2CCOCC2)cc1N1CCOCC1)c1cccs1 | 0 | 0.83 | 21 | -21 | -1 | 95 | /
O=C(Oc1ccc(F)cc1C(=O)/C=C/c1cccs1)c1cccc([N+](=O)[O-])c1 | 12* | 4.5* | 43 | -43 | -2 | 116 | / | Hsp70 act dose=i
Cc1ccc(NC(=S)N2CCCC(O)C2)cc1 (centres undefined) | 0 | 1.2 | -1 | 1 | 14* | 106 | 2
Nc1c(C(=O)O)sc2nc(-c3ccccc3)cc(-c3ccccc3)c12 | / | / | / | / | 11* | / | 1
Cc1cccc(-c2nnc(-c3cccc(NC(=O)Cc4cccs4)c3)o2)c1 | 0 | 0.58 | -29 | 29 | -1 | 103 | /
COc1ccccc1/C=C\C(=O)NCC(=O)N/N=C/c1ccc(O)cc1O | / | / | / | / | -2 | / | /
NC(=O)N/N=C/c1cn(-c2ccccc2)nc1-c1cccs1 | 0 | 1.1 | -33 | 33 | 16* | 126 | 3
COc1ccccc1CNC(=O)C1(NC(=O)Nc2ccc(C)cc2)CCCCC1 | 0 | 1 | -4 | 5 | 11* | 96 | 1
O=C(Nc1nc(-c2ccccc2)cs1)c1ccc(N2CCOCC2)c([N+](=O)[O-])c1 | -1 | 0.36 | 8 | -8 | -1 | 86 | /
O=C(O)CSCC(=O)NCc1ccc(Cl)cc1 | 0 | 1.1 | -6 | 6 | 4 | 103 | /
Cc1c(O)ccc(C(=O)CN2CCN(Cc3ccc4c(c3)OCO4)CC2)c1O | 79* | 2.3 | -4 | 4 | 11* | 75 | / | Hsp70 act dose=i
SMILES | Hsp70 activator | NF-kB expr up | APP 5UTR inh | APP 5'UTR act | Wee1 degr inh | STAT1 activator | Wee1 stab conf | others
O=C(Nc1ccc(Cl)cc1)NC1CCCCC1 | 0 | 2.6 | -46 | 46 | 11* | 138* | 6
Cc1cccc(-c2noc(CCCC(=O)N3CCOCC3)n2)c1 | 15* | 1.2 | 6 | -6 | 6 | 101 | / | Hsp70 act dose=i
O=c1oc2ccccc2cc1-c1nc(-c2cccs2)cs1 | 0 | 1.3 | / | / | 2 | 113 | /
Cc1nc2sc(C(c3ccc(C(C)C)cc3)N3CCN(CCO)CC3)c(O)n2n1 (centres undefined) | 0 | 1.3 | -16 | 16 | 24* | 104 | 2
CC(=O)c1cccc(NC(=O)N2CCC(c3ccc(C)cc3)C2)c1 (centres undefined) | 0 | 1.6 | 0 | 0 | 14* | 107 | 2
Cn1c2c(c(=O)n(C)c1=O)C(CC(=O)Nc1ccc(F)cc1)C(=O)N2 (centres undefined) | 0 | 1.2 | -14 | 14 | 11* | 107 | 0
CCOC(=O)c1c(NC2=NS(=O)(=O)c3ccccc32)sc2c1CCC(C)C2 (centres undefined) | 0 | 0.86 | 7 | -7 | 3 | 101 | /
CCOC(=O)C1(C/C(C)=N/NC(N)=O)CC(C)OC1=O (centres undefined) | 5.7* | 1.4 | -6 | 6 | 3 | 90 | / | Hsp70 act dose=i
O=c1c2cc(NC(=S)NCc3ccccn3)ccc2nc2n1CCCCC2 | 0 | 1.1 | -11 | 11 | 2 | 100 | /
CN(C)S(=O)(=O)c1cccc(NC(=O)CNCC2CCCCC2)c1 | 0 | 1.1 | -11 | 11 | 12* | 100 | 1
O=C(NCc1ccco1)c1ccc(Oc2ccccc2)cc1 | 0 | 1.6 | -14 | 14 | 2 | 127 | /
CC(C)(C)c1ccc(-n2nc(C#N)c(Cl)cc2=O)cc1 | 16* | 0.12 | 94* | -94 | -3 | 90 | / | Hsp70 act dose=i
O=C(CSCc1ccccc1)Nc1ccc2c(c1)OCO2 | 0 | 2.2 | -70 | 70 | 12* | 105 | 4
OCCC1CN(Cc2ccc3c(c2)CCO3)CCN1C1CCCC1 (centres undefined) | 0 | 1.1 | 4 | -4 | 6 | 96 | /
O=C(CSc1nc2ccccc2[nH]1)NCc1ccc2c(c1)OCO2 | 0 | 0.88 | 4 | -4 | 1 | 111 | /
CN(C)C(CN=C1NS(=O)(=O)c2ccccc21)c1ccco1 (centres undefined) | 0 | 0.96 | -7 | 7 | 1 | 98 | /
CC(=O)NC1=NN(C(C)=O)C(c2ccc(C(C)C)cc2)S1 (centres undefined) | 0 | 1.7 | -18 | 18 | 24* | 97 | 1
CCn1cc(C(=O)OCC(=O)c2ccccc2)c(=O)c2ccc(C)nc21 | 0 | 1.1 | 2 | -2 | 12* | 98 | -1
